# Laboratory results: ChEMBL document CHEMBL2218924, “A broad activity screen in support of a chemogenomic map for kinase signalling research and drug discovery” (Biochem J, 2013)
# Experiments:
# [1] = molecular target: Tyrosine-protein kinase SYK (Homo sapiens) (UniProt P43405); conditions: at 10 µM
# [2] = molecular target: T1, Mitogen-activated protein kinase kinase kinase 7 (Homo sapiens) (UniProt O43318); conditions: at 1 µM
# T1 sequence (whole entry): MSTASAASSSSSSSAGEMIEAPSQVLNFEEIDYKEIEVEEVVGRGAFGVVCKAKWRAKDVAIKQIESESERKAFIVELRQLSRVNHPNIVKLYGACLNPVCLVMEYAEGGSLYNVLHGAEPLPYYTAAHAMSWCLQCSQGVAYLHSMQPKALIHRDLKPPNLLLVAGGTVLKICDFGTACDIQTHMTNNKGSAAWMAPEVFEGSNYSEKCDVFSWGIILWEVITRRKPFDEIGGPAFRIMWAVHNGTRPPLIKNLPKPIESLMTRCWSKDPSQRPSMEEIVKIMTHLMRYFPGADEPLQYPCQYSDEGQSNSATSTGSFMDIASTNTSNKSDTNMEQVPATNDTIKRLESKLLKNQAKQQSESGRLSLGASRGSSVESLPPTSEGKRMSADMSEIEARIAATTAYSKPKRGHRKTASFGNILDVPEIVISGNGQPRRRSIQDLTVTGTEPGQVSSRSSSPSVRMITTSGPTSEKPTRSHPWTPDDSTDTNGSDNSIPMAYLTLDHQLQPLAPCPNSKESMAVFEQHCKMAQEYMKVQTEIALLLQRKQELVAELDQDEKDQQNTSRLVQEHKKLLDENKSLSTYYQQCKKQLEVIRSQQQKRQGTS
# [3] = molecular target: T1, Mitogen-activated protein kinase kinase kinase 7 (Homo sapiens); conditions: at 10 µM
# [4] = molecular target: T2, Serine/threonine-protein kinase TAO1 (Homo sapiens) (UniProt Q7L7X3); conditions: at 1 µM
# T2 sequence (whole entry): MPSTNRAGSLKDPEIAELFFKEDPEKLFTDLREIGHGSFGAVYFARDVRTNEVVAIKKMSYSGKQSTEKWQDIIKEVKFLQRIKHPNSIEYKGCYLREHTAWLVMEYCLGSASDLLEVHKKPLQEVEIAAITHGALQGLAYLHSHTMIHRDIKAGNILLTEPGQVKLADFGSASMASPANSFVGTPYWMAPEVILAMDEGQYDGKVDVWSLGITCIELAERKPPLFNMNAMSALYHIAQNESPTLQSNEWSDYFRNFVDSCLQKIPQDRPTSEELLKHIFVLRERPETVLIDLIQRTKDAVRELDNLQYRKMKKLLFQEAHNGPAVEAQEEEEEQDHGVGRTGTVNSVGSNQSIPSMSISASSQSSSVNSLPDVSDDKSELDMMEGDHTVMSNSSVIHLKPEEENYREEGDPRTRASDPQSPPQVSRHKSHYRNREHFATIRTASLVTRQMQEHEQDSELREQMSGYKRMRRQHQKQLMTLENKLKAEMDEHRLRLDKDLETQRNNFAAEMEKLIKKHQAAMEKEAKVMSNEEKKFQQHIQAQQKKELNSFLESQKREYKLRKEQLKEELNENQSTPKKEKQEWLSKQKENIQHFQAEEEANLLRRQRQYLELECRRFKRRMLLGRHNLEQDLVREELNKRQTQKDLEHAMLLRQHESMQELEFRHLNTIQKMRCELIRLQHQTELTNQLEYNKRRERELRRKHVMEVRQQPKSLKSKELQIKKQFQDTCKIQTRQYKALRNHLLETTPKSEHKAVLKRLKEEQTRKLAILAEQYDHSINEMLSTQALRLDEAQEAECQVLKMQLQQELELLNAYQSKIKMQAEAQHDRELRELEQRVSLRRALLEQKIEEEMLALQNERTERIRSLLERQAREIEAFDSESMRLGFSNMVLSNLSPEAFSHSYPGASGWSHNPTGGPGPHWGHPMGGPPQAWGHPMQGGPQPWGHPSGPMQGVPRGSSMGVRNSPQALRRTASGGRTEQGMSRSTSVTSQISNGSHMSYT
# [5] = molecular target: T2, Serine/threonine-protein kinase TAO1 (Homo sapiens); conditions: at 10 µM
# [6] = molecular target: T3, Serine/threonine-protein kinase TAO2 (Homo sapiens) (UniProt Q9UL54); conditions: at 1 µM
# T3 sequence (whole entry): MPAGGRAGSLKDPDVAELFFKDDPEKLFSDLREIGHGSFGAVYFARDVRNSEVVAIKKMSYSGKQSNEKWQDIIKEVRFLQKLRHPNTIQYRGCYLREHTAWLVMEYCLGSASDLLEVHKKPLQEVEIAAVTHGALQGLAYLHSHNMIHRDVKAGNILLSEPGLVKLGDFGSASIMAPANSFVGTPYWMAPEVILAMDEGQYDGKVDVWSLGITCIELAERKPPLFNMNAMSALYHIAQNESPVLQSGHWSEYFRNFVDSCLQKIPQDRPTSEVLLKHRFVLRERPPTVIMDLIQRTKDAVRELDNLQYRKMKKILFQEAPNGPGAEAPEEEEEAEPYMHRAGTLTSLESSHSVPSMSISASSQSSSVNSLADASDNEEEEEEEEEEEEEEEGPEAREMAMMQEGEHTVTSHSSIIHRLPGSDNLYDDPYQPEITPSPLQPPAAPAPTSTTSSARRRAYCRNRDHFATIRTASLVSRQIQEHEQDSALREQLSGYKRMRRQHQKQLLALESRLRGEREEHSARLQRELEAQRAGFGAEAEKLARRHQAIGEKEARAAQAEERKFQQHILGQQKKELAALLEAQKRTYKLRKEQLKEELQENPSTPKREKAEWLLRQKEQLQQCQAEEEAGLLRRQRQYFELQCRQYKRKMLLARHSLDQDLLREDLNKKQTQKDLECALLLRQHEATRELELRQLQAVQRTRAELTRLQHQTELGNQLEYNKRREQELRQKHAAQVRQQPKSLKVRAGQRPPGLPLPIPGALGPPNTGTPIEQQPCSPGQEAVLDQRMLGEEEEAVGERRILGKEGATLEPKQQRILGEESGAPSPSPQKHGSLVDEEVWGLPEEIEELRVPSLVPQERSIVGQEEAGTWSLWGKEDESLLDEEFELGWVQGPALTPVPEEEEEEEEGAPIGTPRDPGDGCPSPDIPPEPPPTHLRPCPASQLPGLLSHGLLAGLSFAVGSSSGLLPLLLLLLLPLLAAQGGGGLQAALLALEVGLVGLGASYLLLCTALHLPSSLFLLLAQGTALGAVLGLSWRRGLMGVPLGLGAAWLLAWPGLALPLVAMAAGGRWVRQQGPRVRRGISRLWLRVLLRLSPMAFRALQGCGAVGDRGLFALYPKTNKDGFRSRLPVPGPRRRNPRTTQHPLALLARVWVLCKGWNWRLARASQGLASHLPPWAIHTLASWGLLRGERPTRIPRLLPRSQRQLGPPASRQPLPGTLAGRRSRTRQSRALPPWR
# [7] = molecular target: T3, Serine/threonine-protein kinase TAO2 (Homo sapiens); conditions: at 10 µM
# [8] = molecular target: T4, Serine/threonine-protein kinase TAO3 (Homo sapiens) (UniProt Q9H2K8); conditions: at 1 µM
# T4 sequence (whole entry): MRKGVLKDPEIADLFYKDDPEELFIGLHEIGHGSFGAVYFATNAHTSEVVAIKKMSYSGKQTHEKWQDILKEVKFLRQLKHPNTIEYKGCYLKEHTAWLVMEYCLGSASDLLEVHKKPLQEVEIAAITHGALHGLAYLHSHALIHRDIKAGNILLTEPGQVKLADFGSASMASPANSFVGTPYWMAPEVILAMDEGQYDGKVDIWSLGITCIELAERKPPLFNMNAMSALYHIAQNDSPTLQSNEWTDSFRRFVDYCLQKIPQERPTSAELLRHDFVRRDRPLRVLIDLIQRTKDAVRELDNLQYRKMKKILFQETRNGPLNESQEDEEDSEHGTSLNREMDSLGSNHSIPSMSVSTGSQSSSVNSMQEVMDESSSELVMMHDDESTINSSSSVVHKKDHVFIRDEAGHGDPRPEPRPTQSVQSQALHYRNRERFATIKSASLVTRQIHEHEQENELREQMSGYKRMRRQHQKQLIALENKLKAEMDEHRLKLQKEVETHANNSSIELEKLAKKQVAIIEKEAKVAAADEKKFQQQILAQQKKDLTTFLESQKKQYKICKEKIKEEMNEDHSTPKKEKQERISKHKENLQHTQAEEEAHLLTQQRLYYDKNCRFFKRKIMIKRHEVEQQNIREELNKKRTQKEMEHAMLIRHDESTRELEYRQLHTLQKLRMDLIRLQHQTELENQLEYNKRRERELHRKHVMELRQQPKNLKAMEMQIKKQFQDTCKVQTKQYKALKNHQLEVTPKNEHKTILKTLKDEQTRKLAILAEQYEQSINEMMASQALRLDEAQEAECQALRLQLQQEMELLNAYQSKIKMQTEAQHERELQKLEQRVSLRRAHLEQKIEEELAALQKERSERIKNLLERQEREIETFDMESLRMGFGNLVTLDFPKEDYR
# [9] = molecular target: T4, Serine/threonine-protein kinase TAO3 (Homo sapiens); conditions: at 10 µM
# [10] = molecular target: T5, Serine/threonine-protein kinase TBK1 (Homo sapiens) (UniProt Q9UHD2); conditions: at 1 µM
# T5 sequence (whole entry): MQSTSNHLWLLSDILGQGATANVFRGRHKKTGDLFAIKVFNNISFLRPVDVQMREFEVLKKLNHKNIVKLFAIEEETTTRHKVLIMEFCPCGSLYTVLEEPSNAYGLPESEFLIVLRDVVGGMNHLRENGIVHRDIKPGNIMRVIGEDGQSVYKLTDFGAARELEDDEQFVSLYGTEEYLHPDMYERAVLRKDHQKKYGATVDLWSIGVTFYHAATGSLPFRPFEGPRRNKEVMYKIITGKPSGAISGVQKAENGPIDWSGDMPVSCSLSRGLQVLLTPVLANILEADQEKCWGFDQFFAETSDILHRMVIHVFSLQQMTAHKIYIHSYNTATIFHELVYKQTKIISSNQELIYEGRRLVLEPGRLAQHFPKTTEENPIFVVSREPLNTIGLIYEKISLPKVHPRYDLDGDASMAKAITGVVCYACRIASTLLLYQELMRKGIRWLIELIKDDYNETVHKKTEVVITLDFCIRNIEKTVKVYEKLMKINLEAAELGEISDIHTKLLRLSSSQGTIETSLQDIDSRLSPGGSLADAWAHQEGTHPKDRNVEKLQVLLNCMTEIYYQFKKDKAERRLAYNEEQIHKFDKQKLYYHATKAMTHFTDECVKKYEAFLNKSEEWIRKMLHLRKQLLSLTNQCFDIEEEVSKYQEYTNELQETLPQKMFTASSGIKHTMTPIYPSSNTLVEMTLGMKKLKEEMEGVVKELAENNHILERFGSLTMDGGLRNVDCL
SMILES,residual activity [1] [%],residual activity [2] [%],residual activity [3] [%],residual activity [4] [%],residual activity [5] [%],residual activity [6] [%],residual activity [7] [%],residual activity [8] [%],residual activity [9] [%],residual activity [10] [%]
Nc1nc(Nc2ccc(S(N)(=O)=O)cc2)nn1C(=S)Nc1c(F)cccc1F,3,9,2,0,1,2,3,0,2,-1
CN(C)CCCn1cc(C2=C(c3c[nH]c4ccccc34)C(=O)NC2=O)c2ccccc21,57,103,64,,53,101,49,88,27,80
O=[N+]([O-])c1ccc(-c2nc(-c3ccc(F)cc3)c(-c3ccncc3)[nH]2)cc1,107,104,91,97,91,109,103,98,96,87
c1ccc2c(-c3ccncc3)c[nH]c2c1,92,85,85,100,66,,85,98,72,65
Ic1cccc(CSc2nnc(-c3ccncc3)o2)c1,96,,82,63,47,88,85,93,89,15
CO[C@@H]1[C@H](N(C)C(=O)c2ccccc2)C[C@H]2O[C@]1(C)n1c3ccccc3c3c4c(c5c6ccccc6n2c5c31)C(=O)NC4,3,,,50,17,83,47,42,29,2
O=C1NC(=O)/C(=C/c2ccc3c(c2)OC(F)(F)O3)S1,73,96,88,100,74,113,105,103,66,80
Oc1ccc(-c2nc(-c3ccc(F)cc3)c(-c3ccncc3)[nH]2)cc1,100,104,101,102,69,106,68,111,84,110
Cc1cccc(-c2[nH]c(C(C)(C)C)nc2-c2ccc3c(c2)OCO3)n1,,89,90,103,98,,90,101,102,73
